Experiment [1] is described as follows: E. coli DRC41 culture turbidity changes, primary screen, E. coli filamentation inducer project, strain DRC41, OD650, 48 h (AID 1152).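 Further: E. coli MC1000 strain DRC41 lacking acrAB efflux pump and sulA.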 As to conditions: E. coli DRC41 (acrAB sulA), higher = more signal, called active from +8 up or from −8 down.
Experiment [2] in a line: small-molecule binders of probe aLefty1, primary screen, biochemical, small-molecule microarray, 635/667 nm fluorescence (AID 1153).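 Further: score merges spot fluorescence with signal-to-noise ratio from the scanned slide images.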 As to conditions: higher = more signal.
Experiment [3] is described as follows: PSAC antagonists in infected red cells, primary screen, cell-based, P. falciparum Indochina, OD700, 1 h (AID 1154). As to conditions: P. falciparum Indochina infected RBC osmotic lysis, higher = more signal, called active from +8 up or from −8 down.
Experiment [4] is described as follows: PSAC antagonists in infected red cells, primary screen, cell-based, P. falciparum Indochina, OD700, 2 h (AID 1155).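 Further: lysis reports solute entry through the parasite surface anion channel PSAC; channel blockers reduce lysis of infected cells.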 As to conditions: P. falciparum Indochina infected erythrocytes, osmotic lysis OD700; higher = more signal, called active from +8 up or from −8 down.
A short description of experiment [5]: osmotic lysis modulators in infected erythrocytes, primary screen, PSAC antagonist project, cell-based, P. falciparum Indochina, OD700, 3 h (AID 1156). The settings on record: higher = more signal, called active from +8 up or from −8 down.
The nature of experiment [6]: PSAC antagonists in infected red cells, primary screen, cell-based, P. falciparum Indochina, OD700, 18 h (AID 1157). The settings on record: P. falciparum Indochina infected erythrocytes, osmotic lysis OD700, 18 h; higher = more signal, called active from +8 up or from −8 down.
Experiment [7] in a line: modulators of S6 phosphorylation in cells, primary screen, cell-based, A549, cytoblot, luminescence, serum-stimulated (AID 1158).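 Further: serum-stimulated A549 lung adenocarcinoma cells; signal is phosphorylated S6 detected by cytoblot immunostaining with HRP secondary.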 As to conditions: A549 phospho-S6 cytoblot, 5 h, higher = more signal.
Experiment [8] addresses NADPH oxidase 2 (Homo sapiens) (UniProt P04839). As to the kind of experiment: NOX2-dependent H2O2 signal modulators, primary screen, NOX inhibitor project, cell-based, HEK293-NOX2, PMA-stimulated, Amplex Red fluorescence (AID 1159). Further: test concentration not given here. The settings on record: 45 min, higher = more signal, called active from +8 up or from −8 down.
Experiment [9] addresses NADPH oxidase 4 (Homo sapiens) (UniProt Q9NPH5). Kind of experiment: NOX4-dependent H2O2 signal modulators, primary screen, NOX inhibitor project, cell-based, HEK293-NOX4, tetracycline-induced, Amplex Red fluorescence (AID 1160). As to conditions: 45 min, higher = more signal, called active from +8 up or from −8 down.
In experiment [10] the target is NADPH oxidase 5 (Homo sapiens) (UniProt Q96PH1). Kind of experiment: NOX5-dependent H2O2 signal modulators, primary screen, NOX inhibitor project, cell-based, HEK293-NOX5, Amplex Red fluorescence (AID 1161). The settings on record: HEK293-NOX5, ionomycin, 45 min, higher = more signal.
A short description of experiment [11]: A549 cell viability effects, profiling panel, calcein-AM fluorescence, 48 h, basal (AID 1162). Further: test concentration not given here. As to conditions: higher = more signal.
Experiment [12] in a line: adipocyte viability effects, profiling panel, cell-based, 3T3-L1 adipocytes, calcein-AM fluorescence, 48 h, basal (AID 1163). Further: test concentration not given here. The settings on record: 3T3-L1 adipocytes viability, higher = more signal.
Experiment [13] can be described thus: HepG2 cell viability effects, profiling panel, calcein-AM fluorescence, 48 h, basal (AID 1164). Further: test concentration not given here. As to conditions: higher = more signal.
A short description of experiment [14]: MM1S cell viability effects, profiling panel, calcein-AM fluorescence, 48 h, basal (AID 1165).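 Further: viability of MM1S multiple myeloma cells under basal unstimulated conditions; test concentration not given here.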 The settings on record: higher = more signal.
A short description of experiment [15]: basal RPMI8226 viability, no added stimulus, profiling panel, cell-based, calcein-AM fluorescence, 48 h, PK04 Diversity Set (AID 1166).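 Further: cells grown under basal conditions without added stimulus; test concentration not given here.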 As to conditions: RPMI8226 myeloma viability, higher = more signal.
Experiment [16] is described as follows: basal HepG2 mitochondrial membrane potential changes, profiling panel, cell-based, JC-1 fluorescence, 24 h, 100 nL compound (AID 1167). Further: test concentration not given here. As to conditions: higher = more signal.
The nature of experiment [17]: basal 3T3-L1 adipocyte mitochondrial potential changes, profiling panel, cell-based, JC-1 fluorescence, 3T3-L1 adipocytes, 24 h, 100 nL compound (AID 1168). Further: test concentration not given here. As to conditions: JC-1 mitochondrial fluorescence, higher = more signal, called active from +8 up or from −8 down.
Experiment [18] is described as follows: basal RPMI8226 mitochondrial membrane potential changes, profiling panel, cell-based, JC-1 fluorescence, 24 h, 100 nL compound (AID 1169). Further: test concentration not given here. The settings on record: RPMI8226 myeloma, JC-1 mitochondrial potential fluorescence, higher = more signal.
Experiment [19] in a line: basal MM1S mitochondrial membrane potential changes, profiling panel, cell-based, JC-1 fluorescence, 24 h, 100 nL compound (AID 1170). Further: test concentration not given here. The settings on record: higher = more signal.
Experiment [20] is described as follows: A549 lung cancer cell viability effects, profiling panel, resazurin fluorescence, 24 h, PK04 Diversity Set (AID 1171). Further: test concentration not given here. As to conditions: higher = more signal, called active from +8 up or from −8 down. On the technique in general: The colour change of resazurin is a common sign of viable cells or microbes.

The source made the active and inactive calls.

NADPH oxidase 4 (Homo sapiens), sequence (Q9NPH5 whole entry, looked up): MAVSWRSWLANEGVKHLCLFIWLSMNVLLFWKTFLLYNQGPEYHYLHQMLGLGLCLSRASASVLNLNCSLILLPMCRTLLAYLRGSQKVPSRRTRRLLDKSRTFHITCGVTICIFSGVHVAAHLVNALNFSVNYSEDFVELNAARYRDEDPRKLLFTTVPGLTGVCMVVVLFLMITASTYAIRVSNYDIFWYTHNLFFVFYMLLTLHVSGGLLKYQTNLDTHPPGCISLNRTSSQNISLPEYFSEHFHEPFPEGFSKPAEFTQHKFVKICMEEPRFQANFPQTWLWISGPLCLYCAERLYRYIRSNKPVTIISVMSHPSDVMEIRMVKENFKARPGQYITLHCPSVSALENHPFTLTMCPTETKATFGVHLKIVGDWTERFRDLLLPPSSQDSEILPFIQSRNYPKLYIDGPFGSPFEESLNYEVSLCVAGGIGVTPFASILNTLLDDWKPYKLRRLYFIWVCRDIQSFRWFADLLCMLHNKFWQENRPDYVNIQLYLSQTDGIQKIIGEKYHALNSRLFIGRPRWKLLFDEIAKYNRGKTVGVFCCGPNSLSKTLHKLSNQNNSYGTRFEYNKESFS
NADPH oxidase 5 (Homo sapiens), sequence (Q96PH1 whole entry, looked up): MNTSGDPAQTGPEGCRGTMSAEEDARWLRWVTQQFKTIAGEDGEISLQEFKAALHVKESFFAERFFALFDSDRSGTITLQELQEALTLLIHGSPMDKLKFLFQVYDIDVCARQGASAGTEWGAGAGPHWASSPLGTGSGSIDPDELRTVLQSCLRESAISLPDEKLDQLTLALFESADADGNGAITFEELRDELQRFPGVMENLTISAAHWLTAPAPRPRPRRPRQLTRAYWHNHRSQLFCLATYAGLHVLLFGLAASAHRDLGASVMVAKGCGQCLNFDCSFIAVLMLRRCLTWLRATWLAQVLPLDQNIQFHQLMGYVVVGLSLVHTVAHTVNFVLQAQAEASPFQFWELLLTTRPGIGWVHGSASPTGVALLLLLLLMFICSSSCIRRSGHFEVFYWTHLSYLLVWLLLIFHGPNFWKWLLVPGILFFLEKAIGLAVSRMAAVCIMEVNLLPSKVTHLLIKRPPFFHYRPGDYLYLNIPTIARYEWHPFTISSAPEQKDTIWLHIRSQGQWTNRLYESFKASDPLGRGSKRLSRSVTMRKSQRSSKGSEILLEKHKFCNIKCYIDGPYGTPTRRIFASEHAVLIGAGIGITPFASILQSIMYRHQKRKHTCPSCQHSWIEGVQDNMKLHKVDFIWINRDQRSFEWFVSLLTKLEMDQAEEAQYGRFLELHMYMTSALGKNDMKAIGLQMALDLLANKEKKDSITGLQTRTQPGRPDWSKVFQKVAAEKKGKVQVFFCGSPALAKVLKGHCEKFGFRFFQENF
NADPH oxidase 2 (Homo sapiens), sequence (P04839 whole entry, looked up): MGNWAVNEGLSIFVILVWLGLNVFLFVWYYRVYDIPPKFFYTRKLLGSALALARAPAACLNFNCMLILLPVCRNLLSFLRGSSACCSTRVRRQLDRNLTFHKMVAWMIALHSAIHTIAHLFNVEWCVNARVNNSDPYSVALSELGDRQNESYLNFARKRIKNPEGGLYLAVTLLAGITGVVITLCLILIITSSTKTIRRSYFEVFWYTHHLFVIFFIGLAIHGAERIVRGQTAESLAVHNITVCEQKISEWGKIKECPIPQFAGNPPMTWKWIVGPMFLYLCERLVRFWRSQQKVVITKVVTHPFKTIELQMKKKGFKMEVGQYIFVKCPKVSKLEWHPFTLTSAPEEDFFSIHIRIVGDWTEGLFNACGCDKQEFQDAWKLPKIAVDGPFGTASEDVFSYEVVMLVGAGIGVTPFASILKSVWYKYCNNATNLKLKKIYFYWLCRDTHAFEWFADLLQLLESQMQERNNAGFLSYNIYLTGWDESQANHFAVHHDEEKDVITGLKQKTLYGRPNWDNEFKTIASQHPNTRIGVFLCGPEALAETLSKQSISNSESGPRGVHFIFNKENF

For the compound `[N-]=[N+]=NCc1ccccc1C[C@]1(C(=O)NCC(O)CO)N=C(c2ccc(OCCCO)cc2)O[C@H]1c1ccccc1` (stereo not given in full), the z-score in experiment [1] is 0.243 (inactive); in experiment [3] it was 13.1 (active); in [4], 0.998 (inactive); in [5], -0.593 (inactive); in experiment [6], 0.865 (inactive); in experiment [7], -0.0127. In addition, the z-score in [8] is 2.49 (inactive); in [9], 0.717 (inactive); in experiment [10] it was -0.632; in [11] it was -0.691; in [12] it was 0.0311; in experiment [13], -1.25. Besides, the z-score in experiment [14] was -2.42; in experiment [15], -1.81; in experiment [16] it was -1.31; in experiment [17] it was -0.142 (inactive); in experiment [18], -0.547; in experiment [19], -0.727. The z-score in [20] is -0.246 (inactive). Besides, the composite z-score in [2] worked out at 0.33.
As for `CC(=O)n1cc(C(O)C2C=CC3C(=O)N(C)C(=O)C3N2Nc2ccccc2)c2ccccc21` (stereo not given), the z-score was -1.39 (inactive) in experiment [1]; 1.11 (inactive) in [3]; 0.475 (inactive) in experiment [4]; -0.372 (inactive) in experiment [5]; 0.876 (inactive) in experiment [6]; -0.994 in [7]. In addition, the z-score is -1.57 (inactive) in experiment [8]; -3.46 (inactive) in experiment [9]; -2.78 in [10]; -0.617 in experiment [11]; -0.652 in experiment [12]; -0.804 in experiment [13]. In addition, the z-score in [14] was 0.305; in experiment [15] it was -1.25; in experiment [16] it was -1.58; in [17] it was -0.454 (inactive); in [18] it was -0.0553; in experiment [19], 0.118. For the same compound, in [20], the z-score was -0.162 (inactive). In experiment [2], the composite z-score stood at 0.384.
On to `O=C1OCCC/C=C\[C@H]2OC34C=CCN(CCN5CCOCC5)C(=O)[C@H]3N(CCCO)C(=O)[C@@H]4C12` (stereo not given in full), for which the z-score in experiment [1] is -0.478 (inactive); in [3] it was 2.38 (inactive); in experiment [4] it was 0.351 (inactive); in experiment [5] it was -0.893 (inactive); in experiment [6], -0.352 (inactive); in experiment [7], -0.181. Also, the z-score is 1.18 (inactive) in [8]; 0.481 (inactive) in [9]; 2.27 in experiment [10]; -0.235 in experiment [11]; 1.01 in experiment [12]; -0.631 in experiment [13]. Further, the z-score was 1.19 in experiment [14]; -0.87 in experiment [15]; -1.01 in [16]; -0.734 (inactive) in experiment [17]; 0.806 in experiment [18]; 0.486 in [19]. Also, the z-score in [20] is 0.116 (inactive). Further, the composite z-score in experiment [2] is -0.284.
Turning to `CCN(CC)c1ccc(N2CC=CC34O[C@@H]5/C=C\CCC(C)OC(=O)C5[C@H]3C(=O)N(C(CO)C(C)C)[C@@H]4C2=O)cc1` (stereo not given in full), the z-score is 0.295 (inactive) in experiment [1]; 1.82 (inactive) in [3]; 0.585 (inactive) in [4]; 0.975 (inactive) in [5]; 0.674 (inactive) in [6]; -0.232 in experiment [7]. The z-score in experiment [8] was 0.398 (inactive); in [9] it was -0.502 (inactive); in experiment [10], 0.855; in experiment [11] it was -0.0553; in experiment [12] it was -1.18; in [13], 0.936. Besides, the z-score in experiment [14] was 1.26; in experiment [15], -0.208; in [16], 0.96; in experiment [17] it was -0.118 (inactive); in experiment [18], 0.0122; in [19], 1.01. For the same compound, the z-score in experiment [20] is 0.406 (inactive). For the same compound, the composite z-score in experiment [2] was determined as 0.2.

The values above are taken from PubChem BioAssay.
